Hit rate of the full screen: of about 310,000 compounds, about 14,000 (4.5%) showed an effect of 50% or more. Effects have a minus sign here. The entries come from a sample that favours strong results as a whole.
Molecular target: human ether-à-go-go-related gene (hERG) potassium channel (human, UniProt Q12809)
Assay: primary screen, population patch clamp on CHO cells stably expressing hERG; higher = less effect of the substance
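Further: peak tail current of the secondary pulse compared with the same well before compound.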

human ether-à-go-go-related gene (hERG) potassium channel, sequence (Q12809 whole entry, looked up): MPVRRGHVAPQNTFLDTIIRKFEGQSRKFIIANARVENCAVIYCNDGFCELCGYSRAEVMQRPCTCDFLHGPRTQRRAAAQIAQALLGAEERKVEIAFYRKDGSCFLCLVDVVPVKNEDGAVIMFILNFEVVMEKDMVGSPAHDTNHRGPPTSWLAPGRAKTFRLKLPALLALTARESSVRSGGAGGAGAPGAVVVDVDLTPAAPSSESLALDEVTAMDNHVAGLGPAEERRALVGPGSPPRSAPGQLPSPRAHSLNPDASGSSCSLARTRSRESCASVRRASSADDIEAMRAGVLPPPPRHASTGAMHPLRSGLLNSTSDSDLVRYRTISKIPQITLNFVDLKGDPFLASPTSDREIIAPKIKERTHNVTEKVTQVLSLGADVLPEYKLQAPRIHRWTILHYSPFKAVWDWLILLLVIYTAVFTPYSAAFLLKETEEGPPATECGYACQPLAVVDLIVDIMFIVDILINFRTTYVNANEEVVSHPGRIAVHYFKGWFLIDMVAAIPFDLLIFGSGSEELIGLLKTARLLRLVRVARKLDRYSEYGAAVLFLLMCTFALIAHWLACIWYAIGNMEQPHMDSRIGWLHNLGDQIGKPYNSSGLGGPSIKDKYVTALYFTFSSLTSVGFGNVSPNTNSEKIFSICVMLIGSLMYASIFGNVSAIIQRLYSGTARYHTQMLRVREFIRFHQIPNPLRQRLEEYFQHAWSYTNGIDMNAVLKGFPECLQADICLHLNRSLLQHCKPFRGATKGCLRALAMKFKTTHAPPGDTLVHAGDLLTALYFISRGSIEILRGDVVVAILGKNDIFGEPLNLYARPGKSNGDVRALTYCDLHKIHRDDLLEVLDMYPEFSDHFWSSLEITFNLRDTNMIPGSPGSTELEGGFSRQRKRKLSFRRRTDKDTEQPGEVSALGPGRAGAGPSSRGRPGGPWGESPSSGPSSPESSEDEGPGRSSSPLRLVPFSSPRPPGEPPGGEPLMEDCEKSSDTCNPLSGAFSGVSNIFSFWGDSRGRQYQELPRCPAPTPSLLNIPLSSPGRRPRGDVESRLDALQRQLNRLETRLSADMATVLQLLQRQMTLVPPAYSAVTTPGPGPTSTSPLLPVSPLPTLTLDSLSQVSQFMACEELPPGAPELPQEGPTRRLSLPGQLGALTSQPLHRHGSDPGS

Structure (SMILES)	hERG current change (%, negative = inhibition) at 10uM
Nc1nc(NC(=O)c2cccnc2)nn1-c1ccccc1	18.8%
COC(=O)C(C(=O)OC)=C(/C=C/C=C/N(C)C)N(C)C	13.9%
COC(=O)[C@@]1(Cc2ccc(OC)cc2)[C@H]2c3cc(C(=O)N(C)C)n(CCc4ccc(OC)c(Br)c4)c3C[C@H]2CN1C(=O)c1ccccc1	11.4%
CCc1nnc(NC(=O)CSc2nnc(-c3ccco3)n2CC)s1	13.7%
Cc1nc2c(C)cccn2c(=O)c1NC(=O)COc1ccccc1	-12.1%
O=C1CC(c2ccccc2Cl)CC(O)=C1C=Nc1ccccc1 (centres unmarked)	0.512%
CCCC(=O)NCCc1nc2cc([N+](=O)[O-])ccc2n1C	-16.4%
CC(NC(=O)C12CC3CC(C1)CC(n1cncn1)(C3)C2)C12CC3CC(CC(C3)C1)C2 (centres unmarked)	-61.9%
COc1ccc(C)cc1S(=O)(=O)NCC(c1ccc2c(c1)OCO2)N1CCN(C)CC1 (centres unmarked)	-68.2%
COc1ccc(-c2[nH]ncc2CN(Cc2nccn2C)C(C)C)c(F)c1	-39.7%
O=C(Nc1ccc(S(=O)(=O)Nc2ncccn2)cc1)C12CC3CC(CC(C3)C1)C2	13.4%
CCC(=O)c1ccc(OCC(=O)NCC2(N3CCCCC3)CCCCC2)cc1	-51.5%
Cn1c(SCc2c(F)cccc2Cl)nc2c(c1=O)SCC2	6.6%
CCOc1ccccc1CNC(=O)c1nn(CC)cc1[N+](=O)[O-]	9.07%
O=C(NCC1CCCO1)c1onc(CSc2ccc(F)c(F)c2)c1C(=O)O (centres unmarked)	1.63%
CN1CCC(NC(=O)Cc2c(F)cccc2Cl)CC1	-1.52%
C=CCn1c(O)c(C(CC)=NCc2cc(OC)cc(OC)c2)c(=O)[nH]c1=O	-59%
CCOC(=O)c1c(NC(=O)CCCN2CCOCC2)sc2c1CC(C)(C)OC2	-9.14%
COc1ccc(CCN(C)C(=O)Cc2ccc(-c3ccccc3)cc2)cc1OC	-0.187%
C/C(=N\NC(=O)c1ccc(NS(=O)(=O)c2cccs2)cc1)c1ccc(O)cc1O	-0.956%
NNc1nnnc2c1sc1nc(N3CCOCC3)c3c(c12)CCCC3	5.3%
O=C(NCCN1CCOCC1)c1cc2cc([N+](=O)[O-])ccc2s1	-63.3%

Structure (SMILES)	hERG current change (%, negative = inhibition) at 10uM
O=C1CCC2S/C(=C/Nc3ccc(C(F)(F)F)cc3)C(=O)N12 (centres unmarked)	-52.2%
COc1ccc(CN2CCN(C(C)C)C(CCO)C2)cc1Cn1cccn1 (centres unmarked)	8.43%
COc1ccc(OC)c(S(=O)(=O)N2CCN(c3ccccn3)CC2)c1	-12.5%
CCCc1nc2c([nH]1)c(=O)n(C)c(=O)n2C	15.8%
Cc1cc(C)nc(SCc2ccc(C(=O)N/N=C/c3ccc(C(=O)O)cc3)cc2)n1	28.6%
COc1cccc(CN2CCc3ccc(NC(=O)CCc4ccc(C)cc4)cc3C2)c1O	-52.2%
CN(C)c1ccc(CNn2cnnc2SCC(=O)NC(C)(C)C)cc1	23.4%
O=S(=O)(c1cccs1)N1CCN(CC(O)COc2cccc(Br)c2)CC1 (centres unmarked)	-61.1%
CCN(CC)CCCNc1nc2cc(OC)c(OC)cc2c2nc(-c3ccccc3)nn12	-7.77%
COc1cc(COCC(O)CN2CCc3ccccc3C2)cc(OC)c1OC.Cl (centres unmarked)	-21.7%
O=C(CN1C(=O)C2CC=C(Cl)CC2C1=O)Nc1ccc(C(=O)O)cc1 (centres unmarked)	3.39%
CCOc1ccc(CNC(=O)c2ccc(Sc3ccc(Cl)cc3)c(NC(C)=O)c2)cc1	-8.57%
COCC(=O)N1CCC(Oc2ccc(C(=O)N3CCCCCC3)cc2)CC1	12.1%
Oc1ccc(/C=N/N(Cc2ccccc2)c2ccccc2)cc1	35.8%
CCCOc1ccc(C(C)=O)cc1CC(C(=O)OCC)C(=O)OCC	1.47%
CCNc1nc(NC(C)C)nc(N2CC(=O)N(CC(=O)OCC)C2=N)n1	-13.9%
CCc1ccc(NC(=O)c2sc3nc(C)nc(N4CCN(c5ccccn5)CC4)c3c2C)cc1	5.47%
COc1ccc(NC(=O)c2coc3ccccc23)cc1OC	6.21%
O=C(NCc1ccco1)c1ccc(Cl)c(S(=O)(=O)N2CCc3ccccc32)c1	-20.6%
O=c1cc(CSc2ccc(Cl)cc2)nc(-c2ccccc2)[nH]1	-59.7%
CN(Cc1ccccc1)c1cc(Cl)nc(N)n1	-1.61%
CC1CCc2c(sc3ncnc(NCCN4CCOCC4)c23)C1 (centres unmarked)	-54.6%

— article PMC4336329 (PLoS ONE, 2015)
